# Target: AgAbp1
# Assay: SPOT peptide array binding signal intensity (averaged, normalized) (arbitrary units (background-subtracted, floor 0; scale differs between SH3 domains)); higher = stronger binding of the SH3 domain to the peptide
# Procedure, shortened: (§1)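 GST-fused SH3 domains from four yeast species were expressed in E. coli BL21(DE3), purified on glutathione Sepharose and incubated at 10 μg/ml overnight at 4°C in TBS-based blocking buffer on cellulose membranes carrying synthetic 15-mer peptides, with cysteines replaced by serines. Bound protein was detected with anti-GST antibody, an HRP anti-mouse secondary and luminol, then imaged and quantified with Genespotter. Binding signal is the normalized, background-subtracted spot intensity averaged over replicates, in arbitrary units that differ between domains.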
row,Binder,SPOT peptide array binding signal intensity
1,DKKTKPTPPPKPSHL,1090

# Target: AgBbc1
# Assay: as above
# Procedure, shortened: as §1
row,Binder,SPOT peptide array binding signal intensity
1,DKKTKPTPPPKPSHL,24.8

# Target: AgBem1-D1
# Assay: as above
# Procedure, shortened: as §1
row,Binder,SPOT peptide array binding signal intensity
1,DKKTKPTPPPKPSHL,≤ 0

# Target: AgBzz1-D1
# Assay: as above
# Procedure, shortened: as §1
row,Binder,SPOT peptide array binding signal intensity
1,DKKTKPTPPPKPSHL,61

# Target: AgBzz1-D2
# Assay: as above
# Procedure, shortened: as §1
row,Binder,SPOT peptide array binding signal intensity
1,DKKTKPTPPPKPSHL,34.5

# Target: AgCyk3
# Assay: as above
# Procedure, shortened: as §1
row,Binder,SPOT peptide array binding signal intensity
1,DKKTKPTPPPKPSHL,1

# Target: AgFus1
# Assay: as above
# Procedure, shortened: as §1
row,Binder,SPOT peptide array binding signal intensity
1,DKKTKPTPPPKPSHL,6

# Target: AgHof1
# Assay: as above
# Procedure, shortened: as §1
row,Binder,SPOT peptide array binding signal intensity
1,DKKTKPTPPPKPSHL,18.5

# Target: AgHse1
# Assay: as above
# Procedure, shortened: as §1
row,Binder,SPOT peptide array binding signal intensity
1,DKKTKPTPPPKPSHL,≤ 0

# Target: AgLsb1
# Assay: as above
# Procedure, shortened: as §1
row,Binder,SPOT peptide array binding signal intensity
1,DKKTKPTPPPKPSHL,≤ 0

# Target: AgLsb4
# Assay: as above
# Procedure, shortened: as §1
row,Binder,SPOT peptide array binding signal intensity
1,DKKTKPTPPPKPSHL,≤ 0

# Target: AgMyo5
# Assay: as above
# Procedure, shortened: as §1
row,Binder,SPOT peptide array binding signal intensity
1,DKKTKPTPPPKPSHL,≤ 0

# Target: AgNbp2
# Assay: as above
# Procedure, shortened: as §1
row,Binder,SPOT peptide array binding signal intensity
1,DKKTKPTPPPKPSHL,≤ 0

# Target: AgRvs167
# Assay: as above
# Procedure, shortened: as §1
row,Binder,SPOT peptide array binding signal intensity
1,DKKTKPTPPPKPSHL,0.167

# Target: AgSho1
# Assay: as above
# Procedure, shortened: as §1
row,Binder,SPOT peptide array binding signal intensity
1,DKKTKPTPPPKPSHL,45

# Target: AgSla1-D1-D2
# Assay: as above
# Procedure, shortened: as §1
row,Binder,SPOT peptide array binding signal intensity
1,DKKTKPTPPPKPSHL,≤ 0

# Target: AgSla1-D3
# Assay: as above
# Procedure, shortened: as §1
row,Binder,SPOT peptide array binding signal intensity
1,DKKTKPTPPPKPSHL,2

# Target: CaAbp1-D1
# Assay: as above
# Procedure, shortened: as §1
row,Binder,SPOT peptide array binding signal intensity
1,DKKTKPTPPPKPSHL,1790

# Target: CaAbp1-D2
# Assay: as above
# Procedure, shortened: as §1
row,Binder,SPOT peptide array binding signal intensity
1,DKKTKPTPPPKPSHL,3130

# Target: CaBbc1
# Assay: as above
# Procedure, shortened: as §1
row,Binder,SPOT peptide array binding signal intensity
1,DKKTKPTPPPKPSHL,50.8

# Target: CaBem1-D1
# Assay: as above
# Procedure, shortened: as §1
row,Binder,SPOT peptide array binding signal intensity
1,DKKTKPTPPPKPSHL,≤ 0

# Target: CaBzz1-D1
# Assay: as above
# Procedure, shortened: as §1
row,Binder,SPOT peptide array binding signal intensity
1,DKKTKPTPPPKPSHL,1480

# Target: CaBzz1-D2
# Assay: as above
# Procedure, shortened: as §1
row,Binder,SPOT peptide array binding signal intensity
1,DKKTKPTPPPKPSHL,262

# Target: CaCyk3
# Assay: as above
# Procedure, shortened: as §1
row,Binder,SPOT peptide array binding signal intensity
1,DKKTKPTPPPKPSHL,≤ 0

# Target: CaFus1
# Assay: as above
# Procedure, shortened: as §1
row,Binder,SPOT peptide array binding signal intensity
1,DKKTKPTPPPKPSHL,≤ 0

# Target: CaHof1
# Assay: as above
# Procedure, shortened: as §1
row,Binder,SPOT peptide array binding signal intensity
1,DKKTKPTPPPKPSHL,0.75

# Target: CaHse1
# Assay: as above
# Procedure, shortened: as §1
row,Binder,SPOT peptide array binding signal intensity
1,DKKTKPTPPPKPSHL,8.5

# Target: CaLsb1
# Assay: as above
# Procedure, shortened: as §1
row,Binder,SPOT peptide array binding signal intensity
1,DKKTKPTPPPKPSHL,0.5

# Target: CaLsb4
# Assay: as above
# Procedure, shortened: as §1
row,Binder,SPOT peptide array binding signal intensity
1,DKKTKPTPPPKPSHL,≤ 0

# Target: CaMyo5
# Assay: as above
# Procedure, shortened: as §1
row,Binder,SPOT peptide array binding signal intensity
1,DKKTKPTPPPKPSHL,≤ 0

# Target: CaNbp2
# Assay: as above
# Procedure, shortened: as §1
row,Binder,SPOT peptide array binding signal intensity
1,DKKTKPTPPPKPSHL,≤ 0

# Target: CaRvs167
# Assay: as above
# Procedure, shortened: as §1
row,Binder,SPOT peptide array binding signal intensity
1,DKKTKPTPPPKPSHL,0.333

# Target: CaRvs167-3
# Assay: as above
# Procedure, shortened: as §1
row,Binder,SPOT peptide array binding signal intensity
1,DKKTKPTPPPKPSHL,3.5

# Target: CaSho1
# Assay: as above
# Procedure, shortened: as §1
row,Binder,SPOT peptide array binding signal intensity
1,DKKTKPTPPPKPSHL,24

# Target: CaSla1-D1-D2
# Assay: as above
# Procedure, shortened: as §1
row,Binder,SPOT peptide array binding signal intensity
1,DKKTKPTPPPKPSHL,≤ 0

# Target: CaSla1-D3
# Assay: as above
# Procedure, shortened: as §1
row,Binder,SPOT peptide array binding signal intensity
1,DKKTKPTPPPKPSHL,≤ 0

# Target: ScAbp1
# Assay: as above
# Procedure, shortened: as §1
row,Binder,SPOT peptide array binding signal intensity
1,DKKTKPTPPPKPSHL,2120

# Target: ScBbc1
# Assay: as above
# Procedure, shortened: as §1
row,Binder,SPOT peptide array binding signal intensity
1,DKKTKPTPPPKPSHL,≤ 0

# Target: ScBem1-D1
# Assay: as above
# Procedure, shortened: as §1
row,Binder,SPOT peptide array binding signal intensity
1,DKKTKPTPPPKPSHL,≤ 0

# Target: ScBzz1-D1
# Assay: as above
# Procedure, shortened: as §1
row,Binder,SPOT peptide array binding signal intensity
1,DKKTKPTPPPKPSHL,1

# Target: ScBzz1-D2
# Assay: as above
# Procedure, shortened: as §1
row,Binder,SPOT peptide array binding signal intensity
1,DKKTKPTPPPKPSHL,46.5

# Target: ScCyk3
# Assay: as above
# Procedure, shortened: as §1
row,Binder,SPOT peptide array binding signal intensity
1,DKKTKPTPPPKPSHL,≤ 0

# Target: ScFus1
# Assay: as above
# Procedure, shortened: as §1
row,Binder,SPOT peptide array binding signal intensity
1,DKKTKPTPPPKPSHL,1

# Target: ScHof1
# Assay: as above
# Procedure, shortened: as §1
row,Binder,SPOT peptide array binding signal intensity
1,DKKTKPTPPPKPSHL,1.5

# Target: ScHse1
# Assay: as above
# Procedure, shortened: as §1
row,Binder,SPOT peptide array binding signal intensity
1,DKKTKPTPPPKPSHL,16.5

# Target: ScLsb1
# Assay: as above
# Procedure, shortened: as §1
row,Binder,SPOT peptide array binding signal intensity
1,DKKTKPTPPPKPSHL,≤ 0

# Target: ScLsb2
# Assay: as above
# Procedure, shortened: as §1
row,Binder,SPOT peptide array binding signal intensity
1,DKKTKPTPPPKPSHL,≤ 0

# Target: ScLsb3
# Assay: as above
# Procedure, shortened: as §1
row,Binder,SPOT peptide array binding signal intensity
1,DKKTKPTPPPKPSHL,1270

# Target: ScLsb4
# Assay: as above
# Procedure, shortened: as §1
row,Binder,SPOT peptide array binding signal intensity
1,DKKTKPTPPPKPSHL,≤ 0

# Target: ScMyo3
# Assay: as above
# Procedure, shortened: as §1
row,Binder,SPOT peptide array binding signal intensity
1,DKKTKPTPPPKPSHL,0.5

# Target: ScMyo5
# Assay: as above
# Procedure, shortened: as §1
row,Binder,SPOT peptide array binding signal intensity
1,DKKTKPTPPPKPSHL,≤ 0

# Target: ScNbp2
# Assay: as above
# Procedure, shortened: as §1
row,Binder,SPOT peptide array binding signal intensity
1,DKKTKPTPPPKPSHL,4

# Target: ScPex13
# Assay: as above
# Procedure, shortened: as §1
row,Binder,SPOT peptide array binding signal intensity
1,DKKTKPTPPPKPSHL,138

# Target: ScRvs167
# Assay: as above
# Procedure, shortened: as §1
row,Binder,SPOT peptide array binding signal intensity
1,DKKTKPTPPPKPSHL,≤ 0

# Target: ScSho1
# Assay: as above
# Procedure, shortened: as §1
row,Binder,SPOT peptide array binding signal intensity
1,DKKTKPTPPPKPSHL,280

# Target: ScSla1-D1-D2
# Assay: as above
# Procedure, shortened: as §1
row,Binder,SPOT peptide array binding signal intensity
1,DKKTKPTPPPKPSHL,≤ 0

# Target: ScSla1-D3
# Assay: as above
# Procedure, shortened: as §1
row,Binder,SPOT peptide array binding signal intensity
1,DKKTKPTPPPKPSHL,3

# Target: SpAbp1-D1
# Assay: as above
# Procedure, shortened: as §1
row,Binder,SPOT peptide array binding signal intensity
1,DKKTKPTPPPKPSHL,2240

# Target: SpBbc1
# Assay: as above
# Procedure, shortened: as §1
row,Binder,SPOT peptide array binding signal intensity
1,DKKTKPTPPPKPSHL,3.5

# Target: SpBzz1-D1
# Assay: as above
# Procedure, shortened: as §1
row,Binder,SPOT peptide array binding signal intensity
1,DKKTKPTPPPKPSHL,235

# Target: SpBzz1-D2
# Assay: as above
# Procedure, shortened: as §1
row,Binder,SPOT peptide array binding signal intensity
1,DKKTKPTPPPKPSHL,≤ 0

# Target: SpCyk3
# Assay: as above
# Procedure, shortened: as §1
row,Binder,SPOT peptide array binding signal intensity
1,DKKTKPTPPPKPSHL,≤ 0

# Target: SpHof1
# Assay: as above
# Procedure, shortened: as §1
row,Binder,SPOT peptide array binding signal intensity
1,DKKTKPTPPPKPSHL,0.75

# Target: SpHof1-2
# Assay: as above
# Procedure, shortened: as §1
row,Binder,SPOT peptide array binding signal intensity
1,DKKTKPTPPPKPSHL,6.5

# Target: SpHof1-3
# Assay: as above
# Procedure, shortened: as §1
row,Binder,SPOT peptide array binding signal intensity
1,DKKTKPTPPPKPSHL,86

# Target: SpHse1
# Assay: as above
# Procedure, shortened: as §1
row,Binder,SPOT peptide array binding signal intensity
1,DKKTKPTPPPKPSHL,0.75

# Target: SpLsb1
# Assay: as above
# Procedure, shortened: as §1
row,Binder,SPOT peptide array binding signal intensity
1,DKKTKPTPPPKPSHL,138

# Target: SpLsb4
# Assay: as above
# Procedure, shortened: as §1
row,Binder,SPOT peptide array binding signal intensity
1,DKKTKPTPPPKPSHL,≤ 0

# Target: SpMyo1
# Assay: as above
# Procedure, shortened: as §1
row,Binder,SPOT peptide array binding signal intensity
1,DKKTKPTPPPKPSHL,≤ 0

# Target: SpNbp2
# Assay: as above
# Procedure, shortened: as §1
row,Binder,SPOT peptide array binding signal intensity
1,DKKTKPTPPPKPSHL,≤ 0

# Target: SpPex13
# Assay: as above
# Procedure, shortened: as §1
row,Binder,SPOT peptide array binding signal intensity
1,DKKTKPTPPPKPSHL,1.5

# Target: SpRvs167
# Assay: as above
# Procedure, shortened: as §1
row,Binder,SPOT peptide array binding signal intensity
1,DKKTKPTPPPKPSHL,33.3

# Target: SpSla1-D1-D2
# Assay: as above
# Procedure, shortened: as §1
row,Binder,SPOT peptide array binding signal intensity
1,DKKTKPTPPPKPSHL,≤ 0

# Target: SpSla1-D3
# Assay: as above
# Procedure, shortened: as §1
row,Binder,SPOT peptide array binding signal intensity
1,DKKTKPTPPPKPSHL,1
